Assay results as given in the supplement of paper PMC10849652.
Targets with a hit are over-represented here; the source holds about 7,900 in all. About 0.6% of all pairs of compound and target were hits.

What was measured:
Assay in all cases: log2 fold change, soluble protein after heating vs DMSO (PISA); higher = thermal stabilisation; K562 cells, 10 uM, 30 min; active = over 0.2 and 3.5 SD of the protein, either way, in both replicates (recomputed)
[1] = compound: NC(=O)Nc1cc(-c2cccc(F)c2)sc1C(=O)N[C@H]1CCCNC1
Procedure, shortened: (§1)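 Quantification of soluble protein used TMTpro 16plex LC-MS/MS, with channel sums equalised. Samples were the supernatant after 21,000xg for 90 min of pooled aliquots from K562 cells (2×10^6 cells/mL) treated with 10 μM compound for 30 min, heated for 3 min over 48°C-58°C, and extracted in PBS with 0.5% NP-40 at 4°C. Values, from duplicates, describe thermal stability against control samples on a log2 fold-change scale.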

[2] = compound: NC(=O)c1cnc(N[C@@H]2CCCC[C@@H]2N)nc1Nc1cccc(-n2nccn2)c1
Procedure, shortened: as §1

[3] = compound: NC1(c2ccc(-c3nc4ccn5c(=O)[nH]nc5c4cc3-c3ccccc3)cc2)CCC1
Procedure, shortened: as §1

[4] = compound: NCC(=O)Nc1ccc(-n2nc(C(F)(F)F)cc2-c2ccc3c(ccc4ccccc43)c2)cc1
Procedure, shortened: as §1

[5] = compound: Nc1ccccc1NC(=O)c1ccc(CNC(=O)OCc2cccnc2)cc1 [entinostat]
Procedure, shortened: as §1

[6] = compound: O=C(CCCCCCC(=O)Nc1ccccc1)NO [vorinostat]
Procedure, shortened: as §1

[7] = compound: O=C(CCCCCCNC(=O)c1cnc(N(c2ccccc2)c2ccccc2Cl)nc1)NO [citarinostat]
Procedure, shortened: as §1

[8] = compound: O=C(O)c1ccc2c(c1)nc(Nc1cccc(Cl)c1)c1ccncc12 [silmitasertib]
Procedure, shortened: as §1

[9] = compound: O=C1NC(=O)C(c2cnc3ccccn23)=C1c1cn2c3c(cc(F)cc13)CN(C(=O)N1CCCCC1)CC2
Procedure, shortened: as §1

[10] = compound: c1cc(OCCN2CCCCC2)cc(-c2n[nH]c3ccc(-c4nnc[nH]4)cc23)c1
Procedure, shortened: as §1

[11] = compound: c1cn2cc(-c3ccc4cn[nH]c4c3)nc(Nc3ccc(N4CCOCC4)cc3)c2n1 [entospletinib]
Procedure, shortened: as §1

Measured: log2 fold change

ARFIP1 (UniProt P53367)
Chain of UniProt P53367 (P53367 whole entry, looked up): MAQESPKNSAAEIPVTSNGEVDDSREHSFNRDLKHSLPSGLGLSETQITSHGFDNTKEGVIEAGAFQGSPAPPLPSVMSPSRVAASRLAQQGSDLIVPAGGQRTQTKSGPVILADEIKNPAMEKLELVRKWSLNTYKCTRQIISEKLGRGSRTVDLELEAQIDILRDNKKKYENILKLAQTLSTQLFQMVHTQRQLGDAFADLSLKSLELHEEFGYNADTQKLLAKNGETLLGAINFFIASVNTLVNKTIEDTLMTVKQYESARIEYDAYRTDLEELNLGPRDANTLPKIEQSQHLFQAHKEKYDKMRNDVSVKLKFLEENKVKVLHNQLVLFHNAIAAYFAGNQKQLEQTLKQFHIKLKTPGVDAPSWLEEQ
inactive: [1] 0.116 | [2] -0.002 | [3] -0.162 | [4] 0.062 | [5] 0.079 | [6] 0.031 | [7] 0.121 | [8] -0.011 | [9] -0.042 | [10] -0.048 | [11] -0.109

APOB (UniProt P04114)
active: [3] -0.621 | [4] -0.806
inactive: [1] -0.206 | [2] -0.387 | [5] 0.042 | [6] -0.009 | [7] 0.015 | [8] 0.068 | [9] 0.001 | [10] 0.056 | [11] 0.04

ADH5 (UniProt P11766)
Chain of UniProt P11766 (P11766 whole entry, looked up): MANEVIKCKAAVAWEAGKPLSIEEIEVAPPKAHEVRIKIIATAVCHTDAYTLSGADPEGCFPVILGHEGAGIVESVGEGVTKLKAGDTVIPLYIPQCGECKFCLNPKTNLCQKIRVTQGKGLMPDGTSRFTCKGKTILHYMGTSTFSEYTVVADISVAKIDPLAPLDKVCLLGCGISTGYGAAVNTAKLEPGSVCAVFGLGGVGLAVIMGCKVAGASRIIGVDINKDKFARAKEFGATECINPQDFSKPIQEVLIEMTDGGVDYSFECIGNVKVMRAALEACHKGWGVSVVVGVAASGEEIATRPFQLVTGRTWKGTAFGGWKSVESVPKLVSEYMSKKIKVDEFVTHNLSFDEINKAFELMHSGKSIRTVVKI
inactive: [1] 0.024 | [2] 0.002 | [3] -0.006 | [4] 0.021 | [5] -0.031 | [6] -0.013 | [7] 0.015 | [8] -0.026 | [9] -0.03 | [10] -0.016 | [11] -0.025

ANKZF1 (UniProt Q9H8Y5)
inactive: [1] -0.008 | [2] 0.026 | [3] 0.072 | [4] -0.001 | [5] 0.03 | [6] 0.054 | [7] -0.006 | [8] -0.051 | [9] 0.215 | [10] -0.065 | [11] 0.006

ATL2 (UniProt Q8NHH9)
inactive: [1] -0.021 | [2] -0.03 | [3] -0.165 | [4] -0.094 | [5] -0.025 | [6] 0.017 | [7] -0.023 | [8] -0.004 | [9] -0.025 | [10] -0.058 | [11] 0.016

BLVRB (UniProt P30043)
inactive: [1] 0.069 | [2] 0.006 | [3] -0.116 | [4] 0.018 | [5] 0.058 | [6] 0 | [7] 0.058 | [8] 0.01 | [9] 0.021 | [10] -0.035 | [11] 0.069

BAD (UniProt Q92934)
inactive: [1] -0.243 | [2] 0.033 | [3] 0.101 | [4] -0.018 | [5] -0.122 | [6] 0.011 | [7] -0.064 | [8] -0.071 | [9] 0.131 | [10] -0.072 | [11] -0.014

BMP2K (UniProt Q9NSY1)
inactive: [1] 0.297 | [2] 0.076 | [3] 0.035 | [4] -0.007 | [5] -0.037 | [6] -0.078 | [7] -0.053 | [8] 0.031 | [9] 0.291 | [10] 0.241 | [11] 0.157

BTAF1 (UniProt O14981)
inactive: [1] -0.024 | [2] -0.012 | [3] -0.152 | [4] -0.104 | [5] 0.012 | [6] 0.037 | [7] 0.038 | [8] 0.036 | [9] -0.062 | [10] 0.079 | [11] -0.005

BRD4 (UniProt O60885)
inactive: [1] -0.031 | [2] -0.096 | [3] -0.112 | [4] -0.119 | [5] -0.097 | [7] -0.123 | [8] 0.024 | [9] -0.129 | [10] 0.028 | [11] 0.065
active: [6] -0.463

BCCIP isoform 2 (UniProt Q9P287)
inactive: [1] 0 | [2] -0.001 | [3] -0.096 | [4] -0.011 | [5] 0.027 | [6] 0.033 | [7] 0.021 | [8] 0.096 | [9] -0.029 | [10] -0.031 | [11] 0.008

BCAP29 isoform 2 (UniProt Q9UHQ4)
inactive: [1] 0.001 | [2] 0.049 | [3] 0.034 | [4] -0.094 | [5] -0.014 | [6] -0.064 | [7] -0.015 | [8] 0.031 | [9] -0.043 | [10] -0.036 | [11] -0.005

ADRM1 (UniProt Q16186)
inactive: [1] -0.009 | [2] -0.045 | [3] -0.058 | [4] 0.006 | [5] -0.012 | [6] 0.038 | [7] 0.067 | [8] 0 | [9] 0.064 | [10] -0.052 | [11] -0.079

ANKRD29 (UniProt Q8N6D5)
inactive: [1] -0.044 | [2] -0.181 | [3] -0.337 | [4] -0.119 | [5] -0.03 | [6] 0.061 | [7] -0.002 | [8] 0.039 | [9] -0.2 | [10] -0.051 | [11] -0.152

ATP5IF1 (UniProt Q9UII2)
inactive: [1] -0.039 | [2] -0.01 | [3] -0.02 | [4] 0.086 | [5] -0.021 | [6] -0.07 | [7] -0.124 | [8] -0.044 | [9] -0.092 | [10] 0.092 | [11] 0.057

ATP13A2 (UniProt Q9NQ11)
Chain of UniProt Q9NQ11 (Q9NQ11 whole entry, looked up): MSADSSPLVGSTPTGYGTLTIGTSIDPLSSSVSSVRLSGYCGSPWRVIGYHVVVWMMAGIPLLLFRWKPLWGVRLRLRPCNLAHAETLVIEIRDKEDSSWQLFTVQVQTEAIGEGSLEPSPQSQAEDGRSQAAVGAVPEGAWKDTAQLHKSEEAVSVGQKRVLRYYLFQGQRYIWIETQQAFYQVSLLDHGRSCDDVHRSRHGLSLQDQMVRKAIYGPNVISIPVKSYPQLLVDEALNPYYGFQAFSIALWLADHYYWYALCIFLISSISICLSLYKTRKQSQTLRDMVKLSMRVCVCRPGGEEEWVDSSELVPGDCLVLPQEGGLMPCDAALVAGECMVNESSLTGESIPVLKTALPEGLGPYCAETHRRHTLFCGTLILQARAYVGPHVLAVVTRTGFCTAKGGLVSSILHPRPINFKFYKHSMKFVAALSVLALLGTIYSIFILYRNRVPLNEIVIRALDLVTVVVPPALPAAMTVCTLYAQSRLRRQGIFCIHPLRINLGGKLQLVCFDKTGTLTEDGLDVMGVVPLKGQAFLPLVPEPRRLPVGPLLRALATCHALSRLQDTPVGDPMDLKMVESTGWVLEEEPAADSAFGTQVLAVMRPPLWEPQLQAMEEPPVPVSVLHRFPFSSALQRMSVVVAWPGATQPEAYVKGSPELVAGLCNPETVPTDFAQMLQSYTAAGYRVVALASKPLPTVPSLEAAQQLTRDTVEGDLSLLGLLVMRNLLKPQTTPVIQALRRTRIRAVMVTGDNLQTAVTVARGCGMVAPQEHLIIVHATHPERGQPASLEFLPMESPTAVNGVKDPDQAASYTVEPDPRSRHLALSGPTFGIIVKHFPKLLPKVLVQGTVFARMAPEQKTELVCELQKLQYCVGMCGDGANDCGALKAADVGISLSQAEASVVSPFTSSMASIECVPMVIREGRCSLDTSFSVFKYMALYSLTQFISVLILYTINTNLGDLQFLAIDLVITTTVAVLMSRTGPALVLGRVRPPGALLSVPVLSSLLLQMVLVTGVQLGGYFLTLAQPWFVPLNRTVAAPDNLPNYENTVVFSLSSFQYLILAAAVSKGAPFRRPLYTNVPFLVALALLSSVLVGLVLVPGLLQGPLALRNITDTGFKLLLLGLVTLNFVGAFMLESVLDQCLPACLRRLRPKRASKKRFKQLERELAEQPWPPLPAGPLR
active: [3] -0.336
inactive: [1] 0.032 | [2] 0.01 | [4] 0.064 | [5] -0.005 | [6] 0.005 | [7] -0.054 | [8] 0.026 | [9] -0.052 | [10] -0.025 | [11] -0.115

BRIX1 (UniProt Q8TDN6)
inactive: [1] 0.056 | [2] -0.025 | [3] 0.171 | [4] 0.132 | [5] -0.008 | [6] 0.059 | [7] -0.05 | [8] 0.191 | [9] 0.401 | [10] -0.437 | [11] 0.029

BCLAF1 (UniProt Q9NYF8)
inactive: [1] 0.01 | [2] 0.006 | [3] 0.003 | [4] 0.064 | [5] 0.047 | [6] 0.109 | [7] 0.07 | [8] -0.361 | [9] 0.128 | [10] -0.31 | [11] 0.075

APAF1 (UniProt O14727)
Chain of UniProt O14727 (O14727 whole entry, looked up): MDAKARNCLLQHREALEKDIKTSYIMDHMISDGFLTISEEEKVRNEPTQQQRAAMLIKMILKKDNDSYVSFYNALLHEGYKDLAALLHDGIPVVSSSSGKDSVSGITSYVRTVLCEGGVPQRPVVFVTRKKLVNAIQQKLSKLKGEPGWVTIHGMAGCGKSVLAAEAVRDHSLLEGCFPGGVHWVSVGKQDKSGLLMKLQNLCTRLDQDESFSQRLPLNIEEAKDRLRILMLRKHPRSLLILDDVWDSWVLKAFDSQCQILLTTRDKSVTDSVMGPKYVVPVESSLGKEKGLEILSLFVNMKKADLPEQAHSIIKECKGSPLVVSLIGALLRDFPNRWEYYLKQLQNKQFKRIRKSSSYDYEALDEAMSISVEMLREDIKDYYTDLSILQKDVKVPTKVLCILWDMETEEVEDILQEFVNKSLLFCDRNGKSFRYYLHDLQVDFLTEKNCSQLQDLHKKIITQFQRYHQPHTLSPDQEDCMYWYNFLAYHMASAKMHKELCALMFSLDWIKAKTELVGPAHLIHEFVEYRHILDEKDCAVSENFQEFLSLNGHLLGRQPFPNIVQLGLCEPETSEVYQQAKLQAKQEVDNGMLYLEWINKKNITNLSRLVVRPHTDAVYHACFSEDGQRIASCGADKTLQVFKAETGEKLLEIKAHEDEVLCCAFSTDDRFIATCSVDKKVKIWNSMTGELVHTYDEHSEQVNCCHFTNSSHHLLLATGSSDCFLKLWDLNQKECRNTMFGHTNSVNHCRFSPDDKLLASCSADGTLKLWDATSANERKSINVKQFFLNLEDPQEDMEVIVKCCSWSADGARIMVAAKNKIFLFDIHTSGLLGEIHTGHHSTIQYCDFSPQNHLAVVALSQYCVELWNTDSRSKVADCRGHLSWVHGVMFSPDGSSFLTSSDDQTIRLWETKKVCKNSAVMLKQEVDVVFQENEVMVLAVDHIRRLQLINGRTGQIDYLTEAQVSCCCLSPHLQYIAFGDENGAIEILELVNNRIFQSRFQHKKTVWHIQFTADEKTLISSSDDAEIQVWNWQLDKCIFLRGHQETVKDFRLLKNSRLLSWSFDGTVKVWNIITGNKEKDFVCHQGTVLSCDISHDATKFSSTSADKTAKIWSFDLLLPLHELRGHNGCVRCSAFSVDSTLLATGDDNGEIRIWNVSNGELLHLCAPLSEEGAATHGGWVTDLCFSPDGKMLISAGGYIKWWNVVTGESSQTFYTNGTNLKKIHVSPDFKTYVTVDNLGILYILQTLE
inactive: [1] 0.016 | [2] 0.033 | [3] -0.116 | [4] -0.104 | [5] 0.031 | [6] 0.048 | [7] 0.093 | [8] -0.116 | [9] -0.062 | [10] -0.016 | [11] -0.099

ACSL1 (UniProt P33121)
Chain of UniProt P33121 (P33121 whole entry, looked up): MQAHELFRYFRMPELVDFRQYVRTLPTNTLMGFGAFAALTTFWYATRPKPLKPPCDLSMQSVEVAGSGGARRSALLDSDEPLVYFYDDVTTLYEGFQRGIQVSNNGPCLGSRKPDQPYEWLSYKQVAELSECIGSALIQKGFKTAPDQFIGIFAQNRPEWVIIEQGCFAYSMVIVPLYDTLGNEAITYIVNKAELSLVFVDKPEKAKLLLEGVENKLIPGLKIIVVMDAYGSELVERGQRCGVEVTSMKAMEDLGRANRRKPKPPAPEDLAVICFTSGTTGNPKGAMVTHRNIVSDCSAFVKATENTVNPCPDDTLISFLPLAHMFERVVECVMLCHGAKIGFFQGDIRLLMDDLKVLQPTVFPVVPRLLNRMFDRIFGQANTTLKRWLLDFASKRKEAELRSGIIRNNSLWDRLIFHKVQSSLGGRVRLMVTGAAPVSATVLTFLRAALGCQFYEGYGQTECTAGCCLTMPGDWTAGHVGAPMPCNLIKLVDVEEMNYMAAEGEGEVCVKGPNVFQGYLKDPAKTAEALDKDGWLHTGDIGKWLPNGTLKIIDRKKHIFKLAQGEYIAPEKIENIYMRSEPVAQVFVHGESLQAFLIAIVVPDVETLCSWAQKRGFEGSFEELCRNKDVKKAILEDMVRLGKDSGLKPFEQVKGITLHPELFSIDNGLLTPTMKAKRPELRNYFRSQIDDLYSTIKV
inactive: [1] -0.058 | [2] -0.015 | [3] -0.091 | [4] -0.003 | [5] -0.034 | [6] 0.004 | [7] 0.071 | [8] 0.029 | [9] -0.038 | [10] -0.022 | [11] -0.006

BPHL (UniProt Q86WA6)
inactive: [1] -0.014 | [2] -0.081 | [3] 0.255 | [4] -0.012 | [5] 0.019 | [6] -0.04 | [7] -0.042 | [8] -0.045 | [9] -0.06 | [10] 0.051 | [11] -0.01

ALDH2 (UniProt P05091)
Chain of UniProt P05091 (P05091 whole entry, looked up): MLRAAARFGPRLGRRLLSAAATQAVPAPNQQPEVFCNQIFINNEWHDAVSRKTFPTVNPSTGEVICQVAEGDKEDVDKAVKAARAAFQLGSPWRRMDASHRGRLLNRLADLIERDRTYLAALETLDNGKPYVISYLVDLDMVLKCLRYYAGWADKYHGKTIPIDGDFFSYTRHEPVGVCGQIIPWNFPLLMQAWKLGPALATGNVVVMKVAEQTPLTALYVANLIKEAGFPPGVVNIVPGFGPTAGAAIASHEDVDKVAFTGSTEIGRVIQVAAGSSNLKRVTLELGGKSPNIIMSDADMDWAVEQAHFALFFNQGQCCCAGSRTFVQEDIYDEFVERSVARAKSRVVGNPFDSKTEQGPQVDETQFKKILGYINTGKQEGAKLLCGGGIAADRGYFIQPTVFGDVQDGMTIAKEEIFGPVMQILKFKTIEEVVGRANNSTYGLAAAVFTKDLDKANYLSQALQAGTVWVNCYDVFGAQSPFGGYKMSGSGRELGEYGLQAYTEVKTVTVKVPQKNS
inactive: [1] 0.012 | [2] -0.039 | [3] -0.046 | [4] -0.016 | [5] -0.007 | [7] 0.043 | [8] -0.038 | [9] -0.001 | [10] -0.023 | [11] -0.025
active: [6] 0.216

ASNS (UniProt P08243)
inactive: [1] -0.033 | [2] -0.018 | [3] -0.019 | [4] 0.008 | [5] -0.007 | [6] 0.018 | [7] 0.013 | [8] -0.044 | [9] -0.021 | [10] -0.026 | [11] 0.004

BLOC1S3 (UniProt Q6QNY0)
inactive: [1] 0.057 | [2] 0 | [3] -0.014 | [4] -0.023 | [5] -0.06 | [6] 0.039 | [7] -0.018 | [8] 0.006 | [9] -0.013 | [10] -0.014 | [11] -0.079

ATIC (UniProt P31939)
Chain of UniProt P31939 (P31939 whole entry, looked up): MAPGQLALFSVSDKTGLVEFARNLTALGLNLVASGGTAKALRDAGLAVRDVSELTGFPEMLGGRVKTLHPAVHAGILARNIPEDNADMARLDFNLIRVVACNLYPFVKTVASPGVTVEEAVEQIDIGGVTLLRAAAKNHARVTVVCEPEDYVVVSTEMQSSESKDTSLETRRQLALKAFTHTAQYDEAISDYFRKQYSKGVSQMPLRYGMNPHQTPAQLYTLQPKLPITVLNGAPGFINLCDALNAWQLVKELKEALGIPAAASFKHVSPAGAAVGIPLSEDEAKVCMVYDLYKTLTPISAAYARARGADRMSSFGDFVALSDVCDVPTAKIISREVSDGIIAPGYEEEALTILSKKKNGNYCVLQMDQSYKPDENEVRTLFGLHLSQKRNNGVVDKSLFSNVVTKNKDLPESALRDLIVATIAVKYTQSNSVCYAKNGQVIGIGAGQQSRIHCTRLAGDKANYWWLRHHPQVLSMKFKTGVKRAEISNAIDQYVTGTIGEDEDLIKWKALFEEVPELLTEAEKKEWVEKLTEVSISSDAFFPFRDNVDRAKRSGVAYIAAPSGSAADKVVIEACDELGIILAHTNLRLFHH
inactive: [1] -0.023 | [2] 0.001 | [3] 0.03 | [4] -0.009 | [5] -0.019 | [6] -0.026 | [7] 0.01 | [8] -0.059 | [9] -0.066 | [10] 0.013 | [11] 0.045

ACTR1B (UniProt P42025)
active: [6] 0.459
inactive: [1] 0.075 | [2] 0.027 | [3] -0.003 | [4] 0.004 | [5] -0.034 | [7] 0.078 | [8] 0.023 | [9] 0.06 | [10] -0.004 | [11] 0.01

ACVR1 (UniProt Q04771)
inactive: [1] 0.044 | [2] 0.074 | [3] 0 | [4] 0.089 | [5] 0.137 | [6] -0.255 | [7] 0.07 | [8] 0.046 | [9] -0.069 | [10] 0.027 | [11] -0.053

ACP2 (UniProt P11117)
inactive: [1] -0.014 | [2] 0.002 | [3] -0.124 | [4] 0.018 | [5] -0.01 | [6] -0.003 | [7] 0.05 | [8] 0.069 | [9] -0.052 | [10] -0.102 | [11] -0.004
